The target of assay [1] is Fructose-bisphosphate aldolase (Giardia intestinalis (strain ATCC 50803 / WB clone C6)) (UniProt A8B2U2). Put plainly: qHTS Assay for Inhibitors of Fructose-1,6-bisphosphate Aldolase from Giardia Lamblia: Primary screen confirmation (AID 2787).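 Note: aldolase product measured through coupled diaphorase step turning resazurin into fluorescent resorufin; % is set by controls: 0 for no effect and ±100 for the full control effect; nearly all actives have a fitted effect of over 45% in size.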 The essentials:
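FBPA (40 nM in enzyme reagent, with 30 uM ZnCl2) was preincubated 10 min at RT with compound up to 57.5 uM final. Substrate plus coupled detection system was then added, and fluorescence (525/598 nm) was read after 20 min at RT.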

Assay [2] in a line: qHTS screen for small molecules that inhibit ELG1-dependent DNA repair: Hit Confirmation in Cell-Based Luciferin Assay (AID 624247). Note: % is set by controls: 0 for no effect and ±100 for the full control effect. In short, it runs like this: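 Compounds were added to luciferase substrate reagent, with DMSO-only wells as vehicle controls. Luciferase enzyme was added after the compounds, and the signal was recorded as luminescence.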
The target in assay [3] is ATPase family AAA domain-containing protein 5 (Homo sapiens) (UniProt Q96QE3). The assay can be described thus: HTS assay for small molecules that inhibit ELG1-dependent DNA repair in human embryonic kidney (HEK293T) cells expressing luciferase-tagged ELG1: Hit Confirmation (AID 624248). Note: potency is the fitted concentration of half-maximal effect; nearly all actives have a fitted effect of over 55% in size. The conditions noted are these: HEK293T ELG1-luciferase levels, luminescence; cells co-treated with 5-fluorouridine. In short, it runs like this: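 Suppression of ELG1-luciferase signal was read by ONE-Glo luminescence in HEK293T reporter cells after 16 h at 37 C co-treatment with compound and 5-fluorouridine as DNA-damaging agent.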

Assay [4] has the same target. The assay can be described thus: qHTS screen for small molecules that inhibit ELG1-dependent DNA repair in human embryonic kidney (HEK293T) cells expressing luciferase-tagged ELG1: Hit Confirmation using MMS Stimulated ELG1 (AID 624249). Note: potency is the fitted concentration of half-maximal effect; nearly all actives have a fitted effect of over 60% in size. The conditions noted are these: HEK293T luciferase-tagged ELG1 level. In short, it runs like this:
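Luminescence from luciferase-tagged ELG1 measured 16 h after pin-tool compound transfer into HEK293T cells stimulated with 10 µM MMS (final). Compounds lowering luciferase signal counted as inhibitors of ELG1 response.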

Assay [5] is described as follows: qHTS screen for small molecules that inhibit ELG1-dependent DNA repair: Hit Confirmation with MMS Viability (AID 624251). Note: potency is the fitted concentration of half-maximal effect; nearly all actives have a fitted effect of over 60% in size. The conditions noted are these: Cell viability with MMS. The essentials:
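Viability by CellTiter-Glo 16 h after compound addition to ELG1-luciferase HEK293T cells co-treated with 10 µM final MMS; cells seeded at 2,000/well and dosed roughly 5 h post-plating.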

Assay [6] addresses Luciferin 4-monooxygenase (Photinus pyralis) (UniProt P08659). The assay can be described thus: qHTS screen for small molecules that inhibit ELG1-dependent DNA repair: Hit Confirmation in Biochemical Luciferin Assay (AID 624253). Note: % is set by controls: 0 for no effect and ±100 for the full control effect. The essentials: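 Steps: (1) dispense substrate reagent; (2) pin-transfer test compounds or DMSO vehicle; (3) add luciferase; (4) image luminescence with a CCD reader.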

Assay [7] addresses Lysosomal acid glucosylceramidase (Homo sapiens) (UniProt P04062). Put plainly: Glucocerebrosidase-p2 (AID 348; in the data active = potency below about 10 µM; note: potency is the fitted concentration of half-maximal effect). The note with it: purified GBA, blue fluorogenic substrate, 40 min. In short, it runs like this: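 Normal human glucocerebrosidase (0.2 nM) with blue fluorogenic substrate (80 uM final) in citrate/phosphate pH 5.9 with 10mM sodium taurocholate, 0.01% tween-20; 40 min RT, NaOH/glycine stop; fluorescence Ex 365/Em 440; AC50 from a titration from 0.6 nM upwards.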

Assay [8] is described as follows: AP1 Signaling Pathway (AID 357; active = well fitted curve in either direction with a large enough effect, not every such curve was filed as active;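 note: ME-180 reporter cells stimulated with EGF at its EC50 level; % is set by controls: 0 for no effect and ±100 for the full control effect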). The conditions noted are these: ME-180 AP-1-bla reporter, EGF-induced, beta-lactamase ratio, 5 h; at 7.69 µM (top of the series) unless noted. The essentials:
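AP-1-bla ME-180 cells, Opti-MEM + 0.5% dialyzed FBS, plated overnight 37 °C. Cpd titration + EC50 EGF, 5 h 37 °C. CCF4 2.5 h RT; ex 405, em 460/530 ratio → %activity, AC50.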

The target of assay [9] is Cytochrome P450 1A2 (Homo sapiens) (UniProt P05177). The assay can be described thus: p450-cyp1a2 (AID 410; calls by dose curve; note: potency is the fitted concentration of half-maximal effect). The essentials: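 O-Demethylation of luciferin 6' methyl ether by human CYP1A2 is monitored as luciferase luminescence. Substrate sits at Km (100uM); enzyme is 20nM. Values are scaled to 57 uM furafylline as maximal inhibition.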
Assay [10] in a line: NFAT Signaling Pathway (AID 444; active = well fitted curve in either direction with a large enough effect, not every such curve was filed as active;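 note: carbachol stimulus at about its EC50 of 1 µM final; % is set by controls: 0 for no effect and ±100 for the full control effect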). The conditions noted are these: Jurkat NFAT-bla M1, carbachol, beta-lactamase ratio, 5 h; at 7.69 µM (top of the series) unless noted. The essentials: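 Read-out: CCF4 FRET ratio (460 nm/530 nm) after 1 h RT dye loading, used for %activity and AC50 from titration series. Cells: Jurkat NFAT-β-lactamase/M1 line, treated with compound plus 1 uM carbachol for 5 h, 37 °C.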

The nature of assay [11]: Stat Signaling Pathway (AID 446; active = well fitted curve in either direction with a large enough effect, not every such curve was filed as active). The conditions noted are these: ME-180 (cervical carcinoma) SIE beta-lactamase reporter, IL-6 stimulated, 5 h; at 7.69 µM (top of the series) unless noted. The essentials: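 FRET read-out (405 nm excitation, 460/530 nm emission) of a beta-lactamase reporter under a STAT-inducible element in ME-180 cervical carcinoma cells. Cells with compound receive 40 pM IL-6 for 5 h. Values are normalised to AC90 stimulation and AC90 JAK-inhibitor controls.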

The target in assay [12] is Glucocorticoid receptor (Homo sapiens) (UniProt P04150). The assay can be described thus: GR-GFP Redistribution (AID 450;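 active = compounds whose dose series gives a full or clear partial fitted curve of increased nuclear translocation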; note: potency is the fitted concentration of half-maximal effect). The conditions noted are these: U2OS GR-GFP nuclear translocation, laser cytometry, 2 h.
For assay [13] the target is unchanged. The assay can be described thus: GR-EFC Redistribution (AID 451; calls by dose curve; note: potency is the fitted concentration of half-maximal effect). The note with it: CHO-K1 GR-EFC translocation, beta-gal luminescence, 2 h. In short, it runs like this: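 Translocation of GR-ED fusion to nuclear EA restores b-gal, read by luminescence after 1 h room-temperature detection. Engineered CHO-K1 biosensor cells, 1,000/well, exposed 2 h at 37 C to titrations up to 46 uM final.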

For assay [14], the target named is Mitogen-activated protein kinase 10 (Mus musculus) (UniProt Q61831). The assay can be described thus: JNK3 AlphaScreen Assay (AID 530; active = well fitted curve in either direction with a large enough effect, not every such curve was filed as active). The essentials:
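qHTS titrations with 15 min compound pre-incubation before adding ATP (10 uM final). Read-out: AlphaScreen of Ser73-phosphorylated biotin-GST-cJun using HepG2 lysate JNK3 activated by IL-1β and TNFα.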

For assay [15], the target named is Cytochrome P450 3A4 (Homo sapiens) (UniProt P08684). The assay can be described thus: qHTS Assay for Activators of Cytochrome P450 3A4 (AID 885). Note: nearly all actives have a fitted effect of over 65% in size. In short, it runs like this: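 Luminescent readout of luciferin formed from 25 uM Luciferin-PPXE (KM level) by 20 nM CYP3A4 in 200 mM KPO4, with 60 min NADPH-driven reaction at room temperature after 10 min compound exposure. Ketoconazole (57 uM) defined 100% inhibition.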

Assay [16] can be described thus: Confirmation and Secondary Assay for Modulators of Hemoglobin Beta Chain Splicing at IVS2 654 locus (AID 910).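 Note: HeLa cells stably carrying EGFP split by mutant beta-globin IVS2-654 intron; per-well total GFP intensity by laser scanning cytometry after 2-day treatment; % of control where 0% means no effect.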 The essentials: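 Readout: per-well total peak green fluorescence (488 nm ex, 500–520 nm em) from objects 5–250 µm, reflecting correct splicing of an EGFP-654 reporter. Compounds were applied for 2 days at 37 °C to overnight-plated HeLa EGFP-654 cells; controls were DMSO and 500 nM IVS2-654 PNA.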

The nature of assay [17]: Confirmation and Secondary Assay for Modulators of Hemoglobin Beta Chain Splicing at IVS2 705 locus (AID 930).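 Note: HeLa cells stably expressing the EGFP-705 splicing reporter; GFP fluorescence per well restored by corrected splicing of the IVS2-705 intron in EGFP; % of control where 0% means no effect.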 In short, it runs like this: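 First, HeLa EGFP-705 cells are seeded at 500/well in Optimem with 2% FCS and left overnight. Next, compound or DMSO is added for 2 days. Finally wells are laser-scanned and total peak GFP intensity scored.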
Assay [18] deals with Ubiquitin carboxyl-terminal hydrolase 1 (Homo sapiens) (UniProt O94782). The assay can be described thus: Inhibitors of USP1/UAF1: Pilot qHTS (AID 504865).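 Note: rhodamine fluorescence freed from ubiquitin-rhodamine substrate followed over time; top concentration of the series differs between compounds; % is set by controls: 0 for no effect and ±100 for the full control effect; nearly all actives have a fitted effect of over 35% in size.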 The essentials: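 Deubiquitinase activity followed as kinetic rhodamine fluorescence release from 150 nM Ub-Rho. 1 nM USP1/UAF1 with compound, after 15 min room-temperature preincubation, in HEPES pH 7.8 buffer containing TCEP, EDTA, BSA and Tween-20.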

Assay [19] has as its target 3',5'-cyclic-AMP phosphodiesterase 4B (Homo sapiens) (UniProt Q07343). Put plainly: qHTS Assay for Inhibitors of PDE-IV (AID 607; active = well fitted activation curve with a large enough effect in the main read-out, with a control signal flat, not every such curve was filed as active; note: % of control where 0% means no effect). In short, it runs like this: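 Cell-based read-out of cAMP via a modified cyclic nucleotide-gated channel and membrane potential dye (535/590 nm) in HEK293 cells expressing PDE4 endogenously. Compounds tested up to 22.9 uM final; 100 uM RO 20-1724 reference.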

Results on 4 molecules are retold here after PubChem BioAssay (NCATS).

A number with no mark means an inactive call. Results filed as inconclusive are left out. The list shows a part of the results. Calls of active or inactive are those of the source. Unless noted, calls come from the whole dose curve; as a rule, active = well fitted curve in the direction sought with a large enough effect; inconclusive = small, poorly fitted or top-dose-only effect, or another doubt; inactive = no such curve, though single readings can be large; an effect the other way counts as inactive or inconclusive. Residues, ends and D or L forms follow the SMILES beside them. Bounds are passed on as bounds.

Lysosomal acid glucosylceramidase (Homo sapiens), sequence (P04062 whole entry, looked up): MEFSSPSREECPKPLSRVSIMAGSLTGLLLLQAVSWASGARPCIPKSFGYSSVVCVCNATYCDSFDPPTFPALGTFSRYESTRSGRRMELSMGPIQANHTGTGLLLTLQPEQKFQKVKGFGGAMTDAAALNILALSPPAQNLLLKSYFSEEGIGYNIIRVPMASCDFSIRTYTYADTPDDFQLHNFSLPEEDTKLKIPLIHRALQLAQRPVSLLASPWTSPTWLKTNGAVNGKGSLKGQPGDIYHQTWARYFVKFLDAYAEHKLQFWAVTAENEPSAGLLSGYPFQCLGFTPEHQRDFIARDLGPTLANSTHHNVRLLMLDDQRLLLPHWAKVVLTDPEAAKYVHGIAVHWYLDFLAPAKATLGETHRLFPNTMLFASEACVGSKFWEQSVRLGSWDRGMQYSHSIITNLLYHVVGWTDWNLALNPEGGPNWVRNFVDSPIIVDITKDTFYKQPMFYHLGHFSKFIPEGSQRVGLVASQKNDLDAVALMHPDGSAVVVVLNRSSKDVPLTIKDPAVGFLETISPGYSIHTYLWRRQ
Cytochrome P450 1A2 (Homo sapiens), sequence (P05177 whole entry, looked up): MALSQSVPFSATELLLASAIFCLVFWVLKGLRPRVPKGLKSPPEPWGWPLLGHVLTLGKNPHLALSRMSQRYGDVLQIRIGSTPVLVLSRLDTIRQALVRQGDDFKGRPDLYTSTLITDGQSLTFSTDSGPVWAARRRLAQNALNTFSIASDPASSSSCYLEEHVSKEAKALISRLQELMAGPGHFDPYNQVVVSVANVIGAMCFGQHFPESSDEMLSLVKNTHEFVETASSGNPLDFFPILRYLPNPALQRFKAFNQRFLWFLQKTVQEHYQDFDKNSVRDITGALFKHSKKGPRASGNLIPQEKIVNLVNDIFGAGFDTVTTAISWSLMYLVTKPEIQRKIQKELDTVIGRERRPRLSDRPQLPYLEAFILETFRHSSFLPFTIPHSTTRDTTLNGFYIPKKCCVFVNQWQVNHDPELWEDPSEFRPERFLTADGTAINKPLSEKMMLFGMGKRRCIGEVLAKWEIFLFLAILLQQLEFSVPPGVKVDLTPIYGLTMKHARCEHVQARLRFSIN
Glucocorticoid receptor (Homo sapiens), sequence (P04150 whole entry, looked up, the tested form may be a part): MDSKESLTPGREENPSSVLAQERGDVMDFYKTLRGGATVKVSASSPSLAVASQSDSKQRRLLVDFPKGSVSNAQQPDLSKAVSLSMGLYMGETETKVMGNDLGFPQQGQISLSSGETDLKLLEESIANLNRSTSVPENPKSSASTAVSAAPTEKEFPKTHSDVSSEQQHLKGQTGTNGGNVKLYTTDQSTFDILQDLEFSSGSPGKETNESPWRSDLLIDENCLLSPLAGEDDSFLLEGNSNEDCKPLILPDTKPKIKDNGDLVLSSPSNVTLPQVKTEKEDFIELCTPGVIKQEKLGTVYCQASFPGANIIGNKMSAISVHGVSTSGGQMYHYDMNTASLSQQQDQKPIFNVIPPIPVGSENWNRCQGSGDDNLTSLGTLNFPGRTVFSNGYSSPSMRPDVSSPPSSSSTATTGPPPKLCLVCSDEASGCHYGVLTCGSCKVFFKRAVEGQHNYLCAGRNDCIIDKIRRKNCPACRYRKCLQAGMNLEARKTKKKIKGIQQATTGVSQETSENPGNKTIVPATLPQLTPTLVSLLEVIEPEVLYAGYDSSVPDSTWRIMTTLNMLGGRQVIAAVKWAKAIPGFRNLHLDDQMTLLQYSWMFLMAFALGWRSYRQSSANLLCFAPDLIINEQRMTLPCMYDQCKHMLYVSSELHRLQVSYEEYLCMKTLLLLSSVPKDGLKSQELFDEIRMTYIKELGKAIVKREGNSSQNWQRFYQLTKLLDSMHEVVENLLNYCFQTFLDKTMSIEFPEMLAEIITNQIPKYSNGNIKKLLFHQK
Ubiquitin carboxyl-terminal hydrolase 1 (Homo sapiens), sequence (O94782 whole entry, looked up): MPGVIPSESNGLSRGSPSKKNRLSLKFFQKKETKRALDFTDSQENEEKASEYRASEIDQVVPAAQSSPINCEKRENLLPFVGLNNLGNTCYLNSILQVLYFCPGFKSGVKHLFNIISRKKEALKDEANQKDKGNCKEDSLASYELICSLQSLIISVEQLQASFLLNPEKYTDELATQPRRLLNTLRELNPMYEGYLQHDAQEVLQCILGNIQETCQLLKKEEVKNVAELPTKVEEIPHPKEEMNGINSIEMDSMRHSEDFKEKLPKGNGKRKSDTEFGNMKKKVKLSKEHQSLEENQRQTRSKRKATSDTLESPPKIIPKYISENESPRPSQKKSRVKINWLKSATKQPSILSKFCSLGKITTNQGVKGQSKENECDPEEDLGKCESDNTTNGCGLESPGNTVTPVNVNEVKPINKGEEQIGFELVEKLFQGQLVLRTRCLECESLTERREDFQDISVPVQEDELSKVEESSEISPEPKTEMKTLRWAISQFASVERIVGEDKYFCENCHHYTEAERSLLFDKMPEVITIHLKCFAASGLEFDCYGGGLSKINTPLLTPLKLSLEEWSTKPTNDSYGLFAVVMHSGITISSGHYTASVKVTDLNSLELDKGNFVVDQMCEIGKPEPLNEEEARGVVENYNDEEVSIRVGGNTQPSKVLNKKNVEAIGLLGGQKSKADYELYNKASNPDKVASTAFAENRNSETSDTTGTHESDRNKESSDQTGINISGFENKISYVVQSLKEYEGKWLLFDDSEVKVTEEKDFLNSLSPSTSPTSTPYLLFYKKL
ATPase family AAA domain-containing protein 5 (Homo sapiens), sequence (Q96QE3 whole entry, looked up, the tested form may be a part): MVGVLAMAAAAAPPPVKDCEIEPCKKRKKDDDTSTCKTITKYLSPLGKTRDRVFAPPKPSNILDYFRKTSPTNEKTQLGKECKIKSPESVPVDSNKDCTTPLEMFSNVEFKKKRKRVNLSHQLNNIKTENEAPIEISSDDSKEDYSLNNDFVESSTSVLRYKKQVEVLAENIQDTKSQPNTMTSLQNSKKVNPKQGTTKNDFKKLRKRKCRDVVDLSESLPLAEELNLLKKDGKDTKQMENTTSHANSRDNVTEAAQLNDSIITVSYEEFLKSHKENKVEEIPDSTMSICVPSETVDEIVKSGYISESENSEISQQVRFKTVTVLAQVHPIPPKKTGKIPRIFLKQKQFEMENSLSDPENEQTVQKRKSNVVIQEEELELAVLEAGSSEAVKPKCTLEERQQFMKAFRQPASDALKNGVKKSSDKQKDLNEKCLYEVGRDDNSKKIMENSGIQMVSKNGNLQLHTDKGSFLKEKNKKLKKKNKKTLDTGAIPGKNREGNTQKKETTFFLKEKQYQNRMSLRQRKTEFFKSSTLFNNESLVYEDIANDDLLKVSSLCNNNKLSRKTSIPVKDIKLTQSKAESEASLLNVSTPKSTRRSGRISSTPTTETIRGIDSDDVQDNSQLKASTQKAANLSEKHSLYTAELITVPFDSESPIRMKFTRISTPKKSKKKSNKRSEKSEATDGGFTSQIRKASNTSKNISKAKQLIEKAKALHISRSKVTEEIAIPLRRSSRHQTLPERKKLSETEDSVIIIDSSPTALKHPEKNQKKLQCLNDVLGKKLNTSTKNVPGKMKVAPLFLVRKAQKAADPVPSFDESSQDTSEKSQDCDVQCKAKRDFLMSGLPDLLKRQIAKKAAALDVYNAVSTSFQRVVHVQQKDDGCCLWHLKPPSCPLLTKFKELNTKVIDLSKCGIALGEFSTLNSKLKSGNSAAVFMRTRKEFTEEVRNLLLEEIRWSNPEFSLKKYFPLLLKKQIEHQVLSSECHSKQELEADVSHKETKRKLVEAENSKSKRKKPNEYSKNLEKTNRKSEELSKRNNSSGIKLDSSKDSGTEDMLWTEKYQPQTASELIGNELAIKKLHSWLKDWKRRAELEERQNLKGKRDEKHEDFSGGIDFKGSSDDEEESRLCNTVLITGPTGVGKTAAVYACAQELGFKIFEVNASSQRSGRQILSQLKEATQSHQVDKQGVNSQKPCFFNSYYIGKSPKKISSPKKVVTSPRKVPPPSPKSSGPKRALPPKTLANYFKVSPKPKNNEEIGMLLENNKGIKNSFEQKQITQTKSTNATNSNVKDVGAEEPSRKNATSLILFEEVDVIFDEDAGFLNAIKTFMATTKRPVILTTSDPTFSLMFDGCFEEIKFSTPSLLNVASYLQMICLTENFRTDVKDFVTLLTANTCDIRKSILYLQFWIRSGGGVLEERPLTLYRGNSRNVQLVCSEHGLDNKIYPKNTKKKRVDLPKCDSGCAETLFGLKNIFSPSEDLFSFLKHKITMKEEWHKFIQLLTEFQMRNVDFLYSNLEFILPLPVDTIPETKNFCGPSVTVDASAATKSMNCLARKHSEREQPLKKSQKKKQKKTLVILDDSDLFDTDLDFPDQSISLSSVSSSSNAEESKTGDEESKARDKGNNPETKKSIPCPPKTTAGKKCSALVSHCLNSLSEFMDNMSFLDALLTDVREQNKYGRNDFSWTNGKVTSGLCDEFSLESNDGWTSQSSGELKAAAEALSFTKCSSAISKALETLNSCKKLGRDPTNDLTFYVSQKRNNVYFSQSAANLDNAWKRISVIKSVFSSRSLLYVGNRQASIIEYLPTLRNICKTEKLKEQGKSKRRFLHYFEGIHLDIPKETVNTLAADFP
Cytochrome P450 3A4 (Homo sapiens), sequence (P08684 whole entry, looked up): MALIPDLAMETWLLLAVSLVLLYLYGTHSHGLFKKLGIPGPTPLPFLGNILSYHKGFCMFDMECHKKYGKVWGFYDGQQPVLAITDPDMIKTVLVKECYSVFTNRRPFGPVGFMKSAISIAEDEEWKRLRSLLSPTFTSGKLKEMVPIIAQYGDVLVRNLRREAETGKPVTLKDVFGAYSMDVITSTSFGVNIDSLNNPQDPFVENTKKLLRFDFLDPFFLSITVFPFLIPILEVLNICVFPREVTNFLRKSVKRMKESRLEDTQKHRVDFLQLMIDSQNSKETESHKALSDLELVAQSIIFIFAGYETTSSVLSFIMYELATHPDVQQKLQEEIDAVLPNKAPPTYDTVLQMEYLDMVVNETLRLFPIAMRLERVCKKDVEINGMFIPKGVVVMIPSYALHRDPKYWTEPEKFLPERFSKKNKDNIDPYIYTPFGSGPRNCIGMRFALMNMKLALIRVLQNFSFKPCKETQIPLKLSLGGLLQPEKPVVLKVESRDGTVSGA

`Cc1nnc(N/N=C/c2ccccn2)[nH]c1=O`: the molecule was called inactive in assay [1], in assay [2] and in [6]. The Potency in assay [3] is 2.23 µM (active); in assay [4], 2.5 µM (active); in assay [5] it was 7.06 µM (active).

For the molecule `N[C@H](CO)C(=O)NCC(=O)O` (HELM PEPTIDE1{[dS].G}$$$$V2.0), the Potency in [7] was > 11.4 µM; in [12] it was > 46 µM; in assay [13] it was > 9.22 µM. For the same molecule, the activity change, negative = inhibition is -4.49% in [8], 3.6% [at 2.29 µM] in assay [9] and 13.2% in [10]. Moreover, the activity, negative = inhibition in assay [11] was 13.6%. Further, the Potency result in assay [14] is “inactive”.

For `CN(C)c1ccc(-c2cc(NCc3ccccc3)ncn2)cc1`, the Potency in assay [7] was > 11.4 µM; in assay [9], 1 µM (active); in [12], > 46 µM; in assay [13], > 46 µM. Further, the activity change, negative = inhibition in assay [8] is -19.2%; in [10], 12.6%. In addition, in assay [11], the activity, negative = inhibition was -7.24%. The Potency entry in [14], in assay [15] and in [18] was “inactive” each time. Besides, the result in assay [16] and in assay [17] was inactive.

Turning to `CN(C)Cc1ccccc1-c1ccc2ncnc(NC3CCNCC3)c2c1`, the Potency in assay [7] is > 11.4 µM; in assay [12], > 46 µM; in assay [13] it was > 46 µM. Further, the activity change, negative = inhibition is 20.2% in assay [8] and -12.2% in assay [10]. Further, the Potency entry in [9], in [14], in assay [19] and in [18] was “inactive” in each case. Besides, the activity, negative = inhibition in assay [11] is -2.13%. The call in assay [16] and in assay [17] was inactive.
